tim23-1 inh = growth inhibitors of tim23-1 mutant yeast; S. cerevisiae tim23-1 growth, BacTiter-Glo luminescence, 24 h; inhibition, % at 20 µM; 330,000 tested, 1.3% active; AID 463212;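 active means growth inhibition of the mutant yeast at or above 50%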;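 further: temperature-sensitive mutant grown at 25 °C; plate controls were DMSO-treated mutant yeast for no effect and medium wells lacking yeast for full effect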
PfHsp90 yeast 2 = reduces growth (ATP signal) of yeast expressing P. falciparum Hsp90. 310,000 tested, 0.32% active. inhibition, % at 9.4 µM. S. cerevisiae expressing PfHsp90, BacTiter-Glo ATP, 48 h; yeast lacking PDR1 and PDR3 efflux regulators. AID 504621;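 active means every replicate shows inhibition above about 80%, whatever the replicate mean, limit read from the data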;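 further: 0% = DMSO neutral controls and 100% = 20 µM radicicol positive controls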
Mot1-301 SUMO = SUMOylation pathway inhibition by Mot1-301 growth rescue | S. cerevisiae Mot1-301 growth rescue, ATP luminescence, 38.5C; percent above DMSO median, 100 means doubled | growth rescue, % at 18.8 µM | 320,000 tested, 1% active | AID 2716;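 active means every valid replicate shows activation above 250% relative to neutral control wells; inactive means the rest, any valid replicate at or below 250%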;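 further: OY570 slx delta 5 strain wells were the positive control but not used for scaling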
TIM10 inh = TIM10 yeast growth inhibition; S. cerevisiae TIM10 strain growth, BacTiter-Glo luminescence, 24 h; AID 463195; inhibition, % at 10 µM; 330,000 tested, 1.4% active;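 active means inhibition of 40% or more at the single tested concentration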;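 further: wild-type TIM10 isogenic control strain grown at permissive 25 °C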
tim10-1 inh = growth inhibitors of tim10-1 mutant yeast | S. cerevisiae tim10-1 ts strain growth, BacTiter-Glo, 24 h | inhibition, % at 20 µM | 330,000 tested, 2.2% active | AID 463190;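 active means inhibition of at least 40%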;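 further: mutant grown at 25 °C; 0% = DMSO wells with yeast and 100% = wells holding no yeast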
Yeast Mot1 SUMO = inhibits SUMO pathway, affecting Mot1-301 yeast growth; S. cerevisiae Mot1-301 galactose growth, ATP luminescence, 24 h; -100 = growth of slx-deleted rescue strain; growth activity, percent, % at 42 µM; shares compounds with Mot1-301 SUMO; 2,300 tested, under 10 active;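 active means Signal drops as the depositor expects, and the fitted half-maximal dose is no more than ten times the top valid tested dose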;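 further: more negative values mean stronger growth rescue toward the control strain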
* = called active by the depositor; . = no result shown; + = active, no number. A selection: hits, their analogues and other compounds. The true share with any hit is near 4.4%.

SMILES	tim23-1 inh	PfHsp90 yeast 2	Mot1-301 SUMO	TIM10 inh	tim10-1 inh	Yeast Mot1 SUMO
COC(=O)C12CCC3(SCCS3)C(C(=O)OC)(CCC13SCCS3)C2	35	23	523*	22	24	0
CC(=O)C(Cl)C(=O)Nc1ccccc1 (centres undefined)	.	-19	.	.	.	.
COc1ccc2c(c1OC)C(=O)N(c1cccc(NC(C)=O)c1)C2	0	11	-16	5	-9	.
COC(=O)C1C(c2ccc(OC)c(OC)c2)NC(c2ccc(OC)c(OC)c2)C(C(=O)OC)S1(=O)=O (centres undefined)	13	3	520*	10	16	0
Cc1[nH]c2ccccc2c1C(=O)C(C)OC(=O)C1CCC1 (centres undefined)	15	1	4	18	24	.
COc1ccc(NCc2ccc([N+](=O)[O-])s2)c(OC)c1	.	-1	199	.	.	.
CCN(CC)c1ccc(C(=O)NNC(=O)CCNC(=O)c2ccccc2)cc1	2	-6	6	5	14	.
CCOC(=O)C1CCN(C(=O)COC(=O)CN(C)S(=O)(=O)c2ccc(NC(C)=O)cc2)CC1	13	8	0	2	8	.
COc1cccc(NC(=O)CCC(=O)Nc2cc(OC)c(NC(=O)c3cccs3)cc2OC)c1	0	10	.	-9	9	.
CSCCc1nc(SCC(=O)Nc2nnc(C)s2)[nH]c1C	-3	7	+	-5	-4	1
C/C(=N\Nc1ccc2nncn2n1)c1ccccn1	33	.	67	-60	-29	.
CCCCCc1cc(O)c2c(C)cc(=O)oc2c1	22	17	-14	15	19	.
CCOC(=O)c1[nH]c(CO)c(C(=O)OCC)c1C	19	-17	-1	5	-13	.
COc1ccc2c(c1)[C@H]1[C@H](CO2)[C@H](c2ccccc2)[C@]2(C)C(=O)Nc3cc(C)ccc3C(=O)N12	43	-34	463*	3	14	-1
COc1ccc([N+](=O)[O-])cc1NC(=O)C1C2C=CC(C2)C1C(=O)O (centres undefined)	1	-3	-7	-13	11	.
COc1ccc(C(=O)O)cc1S(=O)(=O)Nc1ccc(N2CCCCC2)cc1	5	-1	29	6	0	.
CCOC(=O)C1CCCN(S(=O)(=O)c2ccc3c(c2)N(C(C)=O)CCO3)C1 (centres undefined)	9	10	1	8	12	.
S=C(NCCCN1CCOCC1)N1CCN(c2nc(-c3ccc(Cl)cc3)cs2)CC1	27	12	-2	30	17	.
CCN1CCCC(NC(=O)c2scc3c2CCCC3)C1 (centres undefined)	3	-46	659*	-4	15	0
CC(=O)c1cc(C)ccc1OC(=O)c1ccco1	10	-3	429*	16	20	1
CCN(CC)c1ccc(Nc2cc3n(c(=O)n2)CCc2cc(OC)c(OC)cc2-3)cc1	22	10	+	3	28	0
COc1cccc(CC(CC(=O)O)C(=O)Nc2cc(C)ccc2C)c1 (centres undefined)	-7	-3	13	-7	-4	.
S=C(Nc1ccccc1)Nc1ccc(Cl)cc1Cl	5	-10	-4	26	19	.
N#CC(C#N)=C1C=CC=CN1/C(=C\c1ccccc1Cl)C(=O)c1ccccc1	.	4	600*	.	.	-2
CC(=O)c1cc(Cl)ccc1OC(=O)c1ccco1	5	7	6	2	1	.
SMILES	tim23-1 inh	PfHsp90 yeast 2	Mot1-301 SUMO	TIM10 inh	tim10-1 inh	Yeast Mot1 SUMO
COc1ccc(-c2cc(CC3(C(=O)O)CCN(C(=O)OC(C)(C)C)CC3)on2)c(OC)c1	12	27	381*	-10	4	1
O=C1NC(=O)N(Cc2ccccc2)C1=O	11	8	+	-8	0	1
COc1ccc(-n2c(C)cc(C(=O)CN3C(=O)NC4(CCCc5sccc54)C3=O)c2C)cc1 (centres undefined)	12	1	+	40	23	-1
CCOc1ccc(/C=N/NS(=O)(=O)c2ccc(C)cc2)cc1OC	10	14	+	-13	4	2
CCc1ccc(NC(=S)N(Cc2cccc(Br)c2)CC2CCC(C(=O)O)CC2)cc1 (centres undefined)	26	-68	592*	-3	18	-1
COc1ccc(-c2nnc(N3CCOCC3)c3ccccc23)cc1	3	11	-7	-1	-6	.
COc1cc2c(cc1NC(=O)C(Cl)Cl)-c1ccc(NC(=O)C(Cl)Cl)cc1C2	.	-7	.	.	.	.
CCn1nccc1C(=O)Nc1nccs1	16	17	706*	11	13	0
Fc1ccccc1-n1cc(-c2ccccc2)[nH]c1=S	31	-5	450*	38	33	0
Cc1cnc(NC(=O)CN2CCN(c3ccccc3F)CC2)s1	-3	3	990*	-2	0	0
O=C(Cc1cccs1)N(Cc1cccs1)C1(C(=O)NC2CCCC2)CCCCC1	31	73	28	27	19	.
COc1cc2nc(CN3CCN(S(=O)(=O)c4ccc(Cl)cc4)CC3)[nH]c(=O)c2cc1OC	17	-117	7	10	7	.
CCN(CC)C(=O)CSc1nnc(SCc2ccc(Cl)cc2)s1	17	.	510*	-15	36	0
CCOc1cc(C(=S)N2CCOCC2)ccc1OC(=O)c1ccc(C)cc1	34	0	414*	4	21	-1
O=C(NCCc1cnccn1)C1CCC(=O)N(Cc2ccc(Cl)cc2)C1 (centres undefined)	-1	-15	523*	6	5	0
CCS(=O)(=O)N1CCC2(CC1)OCCN2S(=O)(=O)c1ccc(OC)cc1	5	22	.	-2	-8	.
CCOC(=O)c1c(CCl)nc2ccccc2c1-c1ccccc1	29	-13	88	-10	-8	.
Cc1c(Cl)cccc1NC(=O)Cn1c(CCC(=O)O)ccc1-c1ccccc1	15	-25	429*	-3	13	-1
O=C(CSc1nc2ccc(Nc3nc(N4CCOCC4)nc(N4CCOCC4)n3)cc2s1)N1CCOCC1	6	4	382*	10	16	0
Cc1nc2ccc(NC(=O)c3ccco3)cc2s1	-10	-5	363*	-14	-6	0
CCNC(=O)NC(C(=O)OC)C12CC3CC(CC(C3)C1)C2 (centres undefined)	13	4	562*	-2	16	1
CC1=C(C(=O)Nc2ccccc2)C(c2ccccc2[N+](=O)[O-])NC(=O)N1 (centres undefined)	8	9	+	11	17	-1
O=C(c1ccc([N+](=O)[O-])cc1)N1CCN(c2ncc(Br)cn2)CC1	-7	36	656*	-15	0	0
CC(C)(C)NC(=O)CC1C(=O)NCCN1Cc1c(F)cccc1Cl (centres undefined)	6	15	836*	-6	10	1
C[C@@]12C(=O)Nc3cc(F)ccc3C(=O)N1[C@H]1c3ccccc3OC[C@@H]1[C@@H]2c1ccccc1	41	5	+	-23	33	0

Bioassay records from PubChem BioAssay.
